# Measurements: PubChem BioAssay (EPA / NIEHS)
# Values joined by “and” are separate entries in the source; they are usually repeats but may differ in a detail not shown here. Equal values may be shown once. Records with an inconclusive call do not appear. Active and inactive are the calls of the source. Rule for the calls, unless noted: active = hit-call score of the fitted dose curve at least 0.9, where 1 is the maximum; inconclusive = response in the unintended direction; inactive = score below 0.9.
# Assays:
# [1] = biological target: guinea pig Sigma Receptor, Non-selective Binding, SIGMAR1 (gene 100135589) (UniProt Q60492); assay: NVS_OR_gSIGMA_NonSelective: NovaScreen (NVS) Nuclear Receptor Binding Assay for guinea pig Sigma Receptor, Non-selective Binding (AID 2283367)
# Method in brief: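 Radioligand displacement on guinea pig brain membranes, read by filter-based scintillation counting 1 h after dosing. Loss of signal versus DMSO; initial duplicate single-point screen at 25 uM, actives followed in concentration series.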
# [2] = biological target: human Norepinephrine Transporter (NET), SLC6A2 (gene 6530) (UniProt P23975); assay: NVS_TR_hNET: NovaScreen (NVS) Transporter Assay for human Norepinephrine Transporter (NET) (AID 2283377);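 note: displacement of radioligand from human NET seen as loss of scintillation signal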
# Method in brief: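 Cell-free radioligand binding using CHO-derived membrane protein expressing human NET, read by filter scintillation counting 1 h after dosing; loss of signal vs DMSO. Initial duplicate screen at 25 uM, actives retested in concentration series.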
# [3] = biological target: Glucocorticoid receptor (Homo sapiens) (UniProt P04150); assay: NVS_NR_hGR: NovaScreen (NVS) Nuclear Receptor Binding Assay for human Glucocorticoid Receptor (GR) (AID 2283363);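 note: activity is loss of specific radioligand binding signal relative to DMSO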
# Method in brief: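 Cell-free radioligand displacement assay on extracted human GR, read 16 h after dosing by filter-based scintillation counting. Screened in duplicate at 25 uM, then concentration series for actives; loss of signal versus DMSO baseline.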
# [4] = biological target: human Adenosine Transporter (Adot), SLC29A1 (gene 2030) (UniProt Q99808); assay: NVS_TR_hAdoT: NovaScreen (NVS) Transporter Assay for human Adenosine Transporter (Adot) (AID 2283368)
# Method in brief: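 U937-derived membranes, cell-free radioligand binding, filter scintillation 1 h after dosing. 25 uM duplicate screen; hits (e.g. 30% inhibition) run in concentration-response up to 50 uM; loss of signal versus DMSO.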
# [5] = test system: guinea pig Dopamine Transporter (DAT), gene 100714898; assay: NVS_TR_gDAT: NovaScreen (NVS) Transporter Assay for guinea pig Dopamine Transporter (DAT) (AID 2283369);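 note: active compounds lower bound radioligand signal relative to DMSO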
# Method in brief: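 Scintillation counts of filter-retained radioligand report binding to guinea pig striatal membranes after 2 h. Activity scored as signal loss relative to DMSO, first at 25 uM in duplicate, then in concentration series to 50 uM.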
# [6] = biological target: human Serotonin Transporter (SERT), SLC6A4 (gene 6532) (UniProt P31645); assay: NVS_TR_hSERT: NovaScreen (NVS) Transporter Assay for human Serotonin Transporter (SERT) (AID 2283372)
# Method in brief: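 Radioligand binding to native SERT in human platelet membranes, read by filter-based scintillation counting 1 h after dosing. Primary screen in duplicate at 25 uM; actives followed up in concentration series; loss of signal versus DMSO baseline.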
# [7] = test system: rat Norepinephrine Transporter (NET), gene 83511; assay: NVS_TR_rNET: NovaScreen (NVS) Transporter Assay for rat Norepinephrine Transporter (NET) (AID 2283373)
# Method in brief: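 Rat forebrain membranes; radioligand binding measured by filter-based scintillation counting 1 hour after dosing. Loss of specific binding versus DMSO baseline scored; primary screen in duplicate at 25 uM, actives followed up in concentration series.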
# [8] = biological target: human Dopamine Transporter (DAT), SLC6A3 (gene 6531) (UniProt Q01959); assay: NVS_TR_hDAT: NovaScreen (NVS) Transporter Assay for human Dopamine Transporter (DAT) (AID 2283374);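 note: activity means loss of bound radioligand signal relative to DMSO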
# Method in brief: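 Cell-free radioligand displacement binding at human DAT, 1 h after dosing, with filtration and scintillation counting. Primary screen in duplicate at 25 uM, actives then in concentration series. Loss of bound signal versus DMSO scored.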
# [9] = biological target: rat Serotonin Transporter (SERT), Slc6a4 (gene 25553) (UniProt P31652); assay: NVS_TR_rSERT: NovaScreen (NVS) Transporter Assay for rat Serotonin Transporter (SERT) (AID 2283375)
# Method in brief: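 Filtration-based radiodetection quantified loss of specific radioligand binding in rat forebrain membranes after 1 hour of chemical exposure, relative to DMSO. Chemicals were first tested in duplicate at 25 uM.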
# [10] = biological target: Norway rat Vesicular Monoamine Transporter (VMAT2), neurotransmitter transporter, Slc18a2 (gene 25549) (UniProt Q01827); assay: NVS_TR_rVMAT2: NovaScreen (NVS) Transporter Assay for Norway rat Vesicular Monoamine Transporter (VMAT2), neurotransmitter transporter (AID 2283376);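 note: actives lower the bound radioligand signal below the DMSO level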
# Method in brief: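 Radioligand displacement binding on rat forebrain tissue preparation, filter-based scintillation read-out 1 hour after dosing. Primary screen in duplicate at 25 uM, then concentration series for actives; loss of signal versus DMSO.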
# [11] = biological target: mouse Estrogen Receptor alpha (Era), Esr1 (gene 13982) (UniProt P19785); assay: NVS_NR_mERa: NovaScreen (NVS) Nuclear Receptor Binding Assay for mouse Estrogen Receptor alpha (Era) (AID 2283378);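 note: hit means loss of bound radioligand signal relative to DMSO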
# Method in brief: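 Extracted mouse Era incubated with tritiated or iodinated radioligand plus test chemical, 18 h. Bound fraction separated on filters, counted by scintillation. DMSO = negative control/baseline; duplicate single-point at 25 uM, then concentration-response follow-up.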
# [12] = biological target: Estrogen receptor beta (Homo sapiens) (UniProt Q92731); assay: OT_ER_ERbERb_1440: Odyssey Thera (OT) 24-hour HEK293T Protein-Complementation Assay for Estrogen Receptor-beta/-beta Homodimer (AID 2283380);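 note: scored as signal increase over DMSO baseline for both agonists and antagonists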
# Method in brief: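 HEK293T cells stably expressing ER beta LBD (aa 310-547) homodimer fragment-complementation reporter, dosed 24 h. Cells formaldehyde-fixed, Draq5-stained; gain in nuclear (agonist) or nuclear plus cytoplasmic (antagonist) fluorescence versus DMSO read by laser scanning cytometry.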
# [13] = biological target: Estrogen receptor (Homo sapiens) (UniProt P03372); assay: OT_ERa_GFPERaERE_0480: Odyssey Thera (OT) 8-hour HeLa Transcription Induction Assay for Estrogen Receptor (AID 2283381; active = hit-call score of the fitted dose curve at least 0.9, where 1 is the maximum; inactive = score below 0.9)
# Method in brief: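 Cells (HeLa) receive compound; after 8 h, reporter fluorescence is imaged and quantified by high-content analysis. Gain-of-signal relative to DMSO gives the endpoint.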
# [14] = biological target: Estrogen receptor (Homo sapiens) (UniProt P03372); assay: OT_ERa_GFPERaERE_0120: Odyssey Thera (OT) 2-hour HeLa Transcription Induction Assay for Estrogen Receptor (AID 2283382)
# Method in brief: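 Measures ESR1 pathway reporter gain-of-signal in HeLa cells after a 2-hour treatment, detected as fluorescent protein induction by microscopy, DMSO as baseline.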
# [15] = biological target: Bile acid receptor (Homo sapiens) (UniProt Q96RI1); assay: OT_FXR_FXRSRC1_1440: Odyssey Thera (OT) 24-hour HEK293T Protein-Complementation Assay for Farnesoid X receptor/SRC-1 Co-activator (AID 2283384)
# Method in brief: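 Cell-based binding reporter: interaction of FXR with SRC-1 brings reporter fragments together, giving a fluorescence signal read 24 h after dosing of HEK293T cells.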
# [16] = biological target: human Thyroid Receptor Alpha (TRa), THRA (gene 7067) (UniProt P10827); assay: NVS_NR_hTRa_Antagonist: NovaScreen (NVS) Nuclear Receptor Binding Assay for human Thyroid Receptor Alpha Antagonism (TRa) (AID 2283362);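 note: activity is loss of signal relative to DMSO baseline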
# Method in brief: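 Extracted protein, cell-free; 1 h incubation after dosing; AlphaLISA chemiluminescence binding readout. DMSO = baseline/neg ctrl; signal loss = activity. Primary: duplicate, 25 uM; secondary: conc. series on actives.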
# [17] = biological target: Bile acid receptor (Homo sapiens) (UniProt Q96RI1); assay: OT_FXR_FXRSRC1_0480: Odyssey Thera (OT) 8-hour HEK293T Protein-Complementation Assay for Farnesoid X receptor/SRC-1 Co-activator (AID 2283383)
# Method in brief: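 Co-activator recruitment to FXR was measured in living HEK293T cells, where interaction of the two fused partners restored an active fluorescent reporter. Signal gain after 8 h treatment was referenced to DMSO.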
# [18] = biological target: rat Androgen Receptor (AR), Ar (gene 24208) (UniProt P15207); assay: NVS_NR_rAR: NovaScreen (NVS) Nuclear Receptor Binding Assay for rat Androgen Receptor (AR) (AID 2283366)
# Method in brief: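 Cell-free radioligand binding on extracts of prostate from testosterone-pretreated rats, read by filter-based scintillation counting 18 h after dosing. Loss of bound signal fitted positively versus DMSO; primary screen in duplicate at 25 uM, actives followed up in concentration series.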
# [19] = biological target: Agonist Androgen Response Element (ARE), AR (gene 367) (UniProt P10275); assay: OT_AR_ARELUC_AG_1440: Odyssey Thera (OT) 24-hour CHO-K1 Luciferase Assay for Agonist Androgen Response Element (ARE) (AID 2283379)
# Method in brief: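 CHO-K1 cells carrying an ARE-driven luciferase reporter were exposed to compounds for 24 h. Luminescence was then read after adding a D-luciferin/ATP mix, and activity was scored as a gain in signal over DMSO vehicle.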
# Chain of Bile acid receptor (Homo sapiens) (Q96RI1 whole entry, looked up, the tested form may be a part): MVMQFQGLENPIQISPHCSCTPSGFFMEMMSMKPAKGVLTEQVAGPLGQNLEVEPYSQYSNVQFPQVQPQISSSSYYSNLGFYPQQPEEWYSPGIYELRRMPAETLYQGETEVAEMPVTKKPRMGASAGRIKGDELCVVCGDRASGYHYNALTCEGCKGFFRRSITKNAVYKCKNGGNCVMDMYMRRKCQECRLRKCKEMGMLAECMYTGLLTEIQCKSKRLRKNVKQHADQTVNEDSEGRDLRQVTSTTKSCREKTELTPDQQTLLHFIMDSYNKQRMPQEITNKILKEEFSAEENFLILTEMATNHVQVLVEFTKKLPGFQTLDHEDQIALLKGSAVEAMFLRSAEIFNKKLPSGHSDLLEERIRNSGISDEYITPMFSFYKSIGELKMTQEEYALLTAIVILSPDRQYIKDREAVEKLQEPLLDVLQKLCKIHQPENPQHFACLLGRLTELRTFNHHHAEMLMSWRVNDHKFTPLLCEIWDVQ
# Chain of Estrogen receptor (Homo sapiens) (P03372 whole entry, looked up): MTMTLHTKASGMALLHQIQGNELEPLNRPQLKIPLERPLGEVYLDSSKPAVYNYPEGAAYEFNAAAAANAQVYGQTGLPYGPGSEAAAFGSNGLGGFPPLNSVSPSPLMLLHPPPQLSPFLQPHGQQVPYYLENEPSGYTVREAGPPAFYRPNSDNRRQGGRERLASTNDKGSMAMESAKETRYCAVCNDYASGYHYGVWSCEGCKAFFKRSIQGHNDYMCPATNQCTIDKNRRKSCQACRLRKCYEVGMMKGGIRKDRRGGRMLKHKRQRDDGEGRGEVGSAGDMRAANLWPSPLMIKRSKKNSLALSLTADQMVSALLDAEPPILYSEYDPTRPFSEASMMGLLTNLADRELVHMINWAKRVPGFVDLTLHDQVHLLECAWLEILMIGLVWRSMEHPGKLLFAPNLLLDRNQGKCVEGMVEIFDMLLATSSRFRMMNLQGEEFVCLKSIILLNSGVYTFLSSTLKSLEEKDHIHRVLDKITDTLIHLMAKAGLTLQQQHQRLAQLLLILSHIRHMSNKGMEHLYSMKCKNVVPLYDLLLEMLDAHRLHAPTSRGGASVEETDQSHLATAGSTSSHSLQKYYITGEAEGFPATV
# Chain of guinea pig Sigma Receptor, Non-selective Binding, SIGMAR1 (gene 100135589) (Q60492 whole entry, looked up): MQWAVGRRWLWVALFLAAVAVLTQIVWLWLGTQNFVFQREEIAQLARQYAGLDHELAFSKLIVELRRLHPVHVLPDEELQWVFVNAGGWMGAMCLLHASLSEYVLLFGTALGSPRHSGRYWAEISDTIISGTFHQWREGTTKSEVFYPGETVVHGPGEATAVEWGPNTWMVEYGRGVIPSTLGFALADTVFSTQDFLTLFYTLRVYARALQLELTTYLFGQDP
# Chain of human Norepinephrine Transporter (NET), SLC6A2 (gene 6530) (P23975 whole entry, looked up): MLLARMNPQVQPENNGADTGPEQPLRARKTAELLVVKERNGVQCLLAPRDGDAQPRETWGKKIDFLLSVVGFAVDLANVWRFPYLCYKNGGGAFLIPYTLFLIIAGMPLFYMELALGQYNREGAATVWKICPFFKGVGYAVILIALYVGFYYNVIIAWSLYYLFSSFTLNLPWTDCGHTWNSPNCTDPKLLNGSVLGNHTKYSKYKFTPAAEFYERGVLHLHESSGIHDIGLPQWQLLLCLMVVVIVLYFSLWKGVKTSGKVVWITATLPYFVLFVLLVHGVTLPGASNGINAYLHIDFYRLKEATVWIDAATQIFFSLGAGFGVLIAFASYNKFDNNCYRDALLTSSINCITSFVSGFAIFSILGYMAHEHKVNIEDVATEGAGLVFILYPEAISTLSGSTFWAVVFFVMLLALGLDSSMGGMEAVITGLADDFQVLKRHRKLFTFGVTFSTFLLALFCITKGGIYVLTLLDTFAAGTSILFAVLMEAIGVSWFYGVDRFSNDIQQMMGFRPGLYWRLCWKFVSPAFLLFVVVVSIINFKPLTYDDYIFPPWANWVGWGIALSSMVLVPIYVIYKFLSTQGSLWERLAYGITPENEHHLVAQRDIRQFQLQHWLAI
# Chain of Glucocorticoid receptor (Homo sapiens) (P04150 whole entry, looked up): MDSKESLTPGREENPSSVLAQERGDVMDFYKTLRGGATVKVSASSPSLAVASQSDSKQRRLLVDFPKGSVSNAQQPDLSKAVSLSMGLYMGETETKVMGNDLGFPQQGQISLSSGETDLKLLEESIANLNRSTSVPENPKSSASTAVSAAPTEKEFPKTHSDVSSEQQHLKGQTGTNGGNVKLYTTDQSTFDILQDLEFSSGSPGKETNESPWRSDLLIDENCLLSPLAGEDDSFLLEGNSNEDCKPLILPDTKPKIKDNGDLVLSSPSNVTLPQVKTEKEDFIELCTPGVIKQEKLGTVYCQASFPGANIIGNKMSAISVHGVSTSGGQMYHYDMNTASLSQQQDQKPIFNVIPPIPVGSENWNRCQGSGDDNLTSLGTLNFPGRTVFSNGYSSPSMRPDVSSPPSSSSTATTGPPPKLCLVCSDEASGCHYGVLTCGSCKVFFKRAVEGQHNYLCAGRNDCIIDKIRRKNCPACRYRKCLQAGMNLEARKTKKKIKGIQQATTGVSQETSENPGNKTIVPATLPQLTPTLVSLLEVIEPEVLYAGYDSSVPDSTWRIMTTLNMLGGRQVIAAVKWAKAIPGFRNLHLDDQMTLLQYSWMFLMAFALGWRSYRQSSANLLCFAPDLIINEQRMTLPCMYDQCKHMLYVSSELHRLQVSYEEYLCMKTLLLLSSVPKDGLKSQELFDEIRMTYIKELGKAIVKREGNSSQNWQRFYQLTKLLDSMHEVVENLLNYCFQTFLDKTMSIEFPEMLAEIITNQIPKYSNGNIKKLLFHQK
# Chain of Estrogen receptor beta (Homo sapiens) (Q92731 whole entry, looked up, the tested form may be a part): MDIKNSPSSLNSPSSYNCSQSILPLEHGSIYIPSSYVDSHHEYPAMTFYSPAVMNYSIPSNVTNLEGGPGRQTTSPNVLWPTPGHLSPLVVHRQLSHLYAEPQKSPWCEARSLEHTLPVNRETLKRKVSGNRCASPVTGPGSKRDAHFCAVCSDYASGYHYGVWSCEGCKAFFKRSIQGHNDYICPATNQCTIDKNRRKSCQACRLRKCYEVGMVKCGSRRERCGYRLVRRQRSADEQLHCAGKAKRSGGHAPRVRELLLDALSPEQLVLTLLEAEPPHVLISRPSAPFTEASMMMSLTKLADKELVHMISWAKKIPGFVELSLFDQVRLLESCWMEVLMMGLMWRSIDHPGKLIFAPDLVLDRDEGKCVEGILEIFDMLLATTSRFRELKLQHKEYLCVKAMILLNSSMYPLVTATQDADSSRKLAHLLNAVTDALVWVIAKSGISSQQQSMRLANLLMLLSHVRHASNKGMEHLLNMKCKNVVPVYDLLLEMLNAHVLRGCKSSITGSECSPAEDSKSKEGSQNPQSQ
# Chain of human Dopamine Transporter (DAT), SLC6A3 (gene 6531) (Q01959 whole entry, looked up): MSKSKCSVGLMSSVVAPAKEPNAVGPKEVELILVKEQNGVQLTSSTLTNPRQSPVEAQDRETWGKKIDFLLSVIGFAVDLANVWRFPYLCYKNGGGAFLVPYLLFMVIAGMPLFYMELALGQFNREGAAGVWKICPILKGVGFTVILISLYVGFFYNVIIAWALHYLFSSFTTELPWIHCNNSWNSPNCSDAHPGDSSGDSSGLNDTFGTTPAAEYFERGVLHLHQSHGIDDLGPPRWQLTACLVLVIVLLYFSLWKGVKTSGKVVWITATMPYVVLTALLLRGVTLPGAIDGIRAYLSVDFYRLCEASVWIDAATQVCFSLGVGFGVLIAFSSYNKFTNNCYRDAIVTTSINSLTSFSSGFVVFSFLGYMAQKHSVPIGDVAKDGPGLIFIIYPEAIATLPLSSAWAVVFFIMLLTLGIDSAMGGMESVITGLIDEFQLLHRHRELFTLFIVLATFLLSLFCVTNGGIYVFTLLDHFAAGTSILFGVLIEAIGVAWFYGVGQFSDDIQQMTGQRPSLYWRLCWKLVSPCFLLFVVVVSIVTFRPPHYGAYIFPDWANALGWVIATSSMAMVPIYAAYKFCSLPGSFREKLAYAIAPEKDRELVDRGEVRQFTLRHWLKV
# Chain of human Thyroid Receptor Alpha (TRa), THRA (gene 7067) (P10827 whole entry, looked up): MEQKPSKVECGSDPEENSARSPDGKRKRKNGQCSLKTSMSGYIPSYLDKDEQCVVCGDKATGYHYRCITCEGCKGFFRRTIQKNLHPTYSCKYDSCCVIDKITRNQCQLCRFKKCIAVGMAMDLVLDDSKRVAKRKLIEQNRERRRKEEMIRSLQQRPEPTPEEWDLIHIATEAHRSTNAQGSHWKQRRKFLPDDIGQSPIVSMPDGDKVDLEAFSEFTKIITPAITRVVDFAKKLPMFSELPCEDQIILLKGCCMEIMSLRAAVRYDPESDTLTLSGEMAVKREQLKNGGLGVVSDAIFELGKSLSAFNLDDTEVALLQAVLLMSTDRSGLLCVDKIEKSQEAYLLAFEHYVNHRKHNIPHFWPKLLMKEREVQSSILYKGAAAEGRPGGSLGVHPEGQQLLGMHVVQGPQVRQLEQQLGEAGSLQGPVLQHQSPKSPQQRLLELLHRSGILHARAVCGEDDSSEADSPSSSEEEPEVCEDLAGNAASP
# Chain of mouse Estrogen Receptor alpha (Era), Esr1 (gene 13982) (P19785 whole entry, looked up): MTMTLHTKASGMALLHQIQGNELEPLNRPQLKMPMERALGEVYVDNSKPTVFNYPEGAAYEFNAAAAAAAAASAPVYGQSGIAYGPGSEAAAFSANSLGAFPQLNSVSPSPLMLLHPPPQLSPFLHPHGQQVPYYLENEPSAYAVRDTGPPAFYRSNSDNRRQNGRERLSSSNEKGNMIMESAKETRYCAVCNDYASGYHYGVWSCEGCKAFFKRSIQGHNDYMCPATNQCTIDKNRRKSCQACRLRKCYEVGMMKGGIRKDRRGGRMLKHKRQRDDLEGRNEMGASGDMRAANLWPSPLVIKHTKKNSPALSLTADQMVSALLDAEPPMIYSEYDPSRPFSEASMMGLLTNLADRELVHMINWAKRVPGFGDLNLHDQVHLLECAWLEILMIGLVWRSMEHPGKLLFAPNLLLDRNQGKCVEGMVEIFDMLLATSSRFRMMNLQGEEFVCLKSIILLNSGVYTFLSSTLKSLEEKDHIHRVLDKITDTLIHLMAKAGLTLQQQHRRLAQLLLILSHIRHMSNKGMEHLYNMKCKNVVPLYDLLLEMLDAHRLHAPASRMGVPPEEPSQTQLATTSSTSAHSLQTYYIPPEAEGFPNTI
compound,measurement,setting,value
Nc1cccc2ccccc12,outcome,[1],inactive
same,AC50,[2],14.8 µM (active)
C=C(C)C(=O)[O][Sn]([CH2]CCC)([CH2]CCC)[CH2]CCC,AC50,[3],1.15 µM (active)
same,AC50,[4],36.7 µM (active)
same,AC50,[5],19.9 µM (active)
same,AC50,[6],8.9 µM (active)
same,AC50,[7],25 µM (active)
same,AC50,[8],2.82 µM (active)
same,AC50,[9],4.15 µM (active)
same,AC50,[10],4.76 µM (active)
same,AC50,[2],0.376 µM (active)
same,AC50,[11],9.68 µM (active)
same,outcome,[12],inactive
same,outcome,[13],inactive
same,AC50,[14],0.772 µM (active)
same,outcome,[15],inactive
Nc1ccc(-c2ccc(N)c(Cl)c2)cc1Cl,AC50,[1],32.5 µM (active)
same,AC50,[5],3.73 µM (active)
same,AC50,[8],1.63 µM (active)
same,AC50,[2],3.04 µM (active)
Oc1cccc2cccnc12,AC50,[16],5.52 µM (active)
same,outcome,[12],inactive
same,outcome,[17],inactive
O=C1C2(Cl)C3(Cl)C4(Cl)C(Cl)(Cl)C5(Cl)C3(Cl)C1(Cl)C5(Cl)C24Cl (centres undefined),outcome,[16],inactive
same,AC50,[3],841 nM (active) and 992 nM (active) and 186 nM (active)
same,outcome,[18],inactive
same,AC50,[2],1.57 µM (active) and 1.82 µM (active) and 869 nM (active)
same,outcome,[19],inactive
same,AC50,[17],10.7 µM (active)
same,AC50,[15],10.8 µM (active)
NC(=S)Nc1ccccc1,AC50,[1],33 µM (active)
same,AC50,[2],15.4 µM (active)
CCCCOCCOC(C)=O,outcome,[13],inactive
same,outcome,[14],inactive
same,outcome,[17],inactive
same,outcome,[15],inactive
Cc1ccc(N)cc1Cl,AC50,[14],0.789 µM (active)
BrCCBr,outcome,[12],inactive
same,outcome,[13],inactive
same,outcome,[14],inactive
O=C(Cc1ccccc1)c1ccccc1,outcome,[14],inactive
same,outcome,[17],inactive
same,outcome,[15],inactive
ClC(Cl)=C(Cl)C(Cl)=C(Cl)Cl,outcome,[13],inactive
same,outcome,[14],inactive
CCC[CH2][Sn]([Cl])([Cl])[Cl],outcome,[13],inactive
same,outcome,[14],inactive
same,outcome,[17],inactive
same,outcome,[15],inactive
CNC,outcome,[14],inactive
CC1(C)Cc2cccc(O)c2O1,outcome,[12],inactive
same,outcome,[14],inactive
Cl/C=C\C[N+]12CN3CN(CN(C3)C1)C2,outcome,[12],inactive
same,outcome,[14],inactive
CC(C)c1cccc(C(C)C)c1O,outcome,[12],inactive
same,outcome,[14],inactive
O=C1C(Cl)=C(Cl)C(=O)c2ccccc21,outcome,[12],inactive
same,outcome,[14],inactive
CCC(C)(C)c1ccc(O)c(C(C)(C)CC)c1,outcome,[12],inactive
same,outcome,[14],inactive
CCCCCCCCSC(=O)Oc1cc(Cl)nnc1-c1ccccc1,outcome,[14],inactive
CC(C#N)CCC#N (centres undefined),outcome,[12],inactive
same,outcome,[14],inactive
CC(=O)C=C(C)C,AC50,[14],22.9 µM (active)
O=C(NCO)NCO,outcome,[14],inactive
O=C(OC1CCCCC1)c1ccccc1C(=O)OC1CCCCC1,outcome,[13],inactive
same,outcome,[14],inactive
same,AC50,[17],40.1 µM (active)
same,AC50,[15],61.8 µM (active)
N#CN=C(N)N,outcome,[12],inactive
same,outcome,[14],inactive
same,outcome,[15],inactive
O=C(Nc1ccc2[nH]ccc2c1)c1cc2cc(F)ccc2n1Cc1cccc(F)c1,outcome,[12],inactive
same,outcome,[13],inactive
same,outcome,[14],inactive
same,outcome,[17],inactive
C1CCC(NC2CCCCC2)CC1,outcome,[14],inactive
O=C(O)C(F)(F)C(F)(F)C(F)(F)C(F)(F)C(F)(F)C(F)(F)F,outcome,[12],inactive
same,outcome,[17],inactive
same,outcome,[15],inactive
COc1cc(OC)nc(NC(=O)NS(=O)(=O)c2ncccc2C(=O)N(C)C)n1,outcome,[12],inactive
same,outcome,[13],inactive
same,outcome,[14],inactive
OCC(O)CCl (centres undefined),outcome,[13],inactive
same,outcome,[14],inactive
NC(=O)O,outcome,[14],inactive
CNC(=O)O/N=C/C(C)(C)S(C)=O (centres undefined),outcome,[12],inactive
same,outcome,[14],inactive
same,outcome,[17],inactive
OCc1ccco1,outcome,[12],inactive
same,outcome,[13],inactive
same,outcome,[14],inactive
same,outcome,[17],inactive
Clc1nc(Cl)nc(Cl)n1,outcome,[14],inactive
CN(C)N=O,outcome,[12],inactive
same,outcome,[15],inactive
C=C(C)C#N,outcome,[12],inactive
same,outcome,[13],inactive
same,outcome,[14],inactive
same,outcome,[17],inactive
COc1ccc(C=O)cc1OC,outcome,[12],inactive
same,outcome,[13],inactive
same,outcome,[14],inactive
[O-][Cl+2]([O-])O,outcome,[12],inactive
same,outcome,[14],inactive
same,outcome,[17],inactive
same,outcome,[15],inactive
O=C/C=C/c1ccccc1,outcome,[14],inactive
COc1ccc(C=O)cc1,outcome,[13],inactive
same,outcome,[14],inactive
CC(=O)c1cc(C(C)(C)C)cc2c1CCC2(C)C,outcome,[14],inactive
O=S(=O)(c1ccc(Cl)cc1)c1ccc(Cl)cc1,outcome,[12],inactive
same,outcome,[13],inactive
same,outcome,[14],inactive
